From PubChem BioAssay (NCATS)
Records with an inconclusive call do not appear. Values without a mark were called inactive. Calls of active or inactive are those of the source. Calls come from the whole dose curve; as a rule, active = well fitted cell-killing curve with a large enough effect; inconclusive = small, poorly fitted or top-dose-only effect, or effect the other way; inactive = no such curve, though single readings can be large or run the other way.

experiment: Viability qHTS for spleen associated tyrosine kinase inhibitor (SYKi) drug resistant MV4-11 cells (AID 1963824); settings: SYKi-resistant MV4-11 viability, CellTiter-Glo, 72 h; series mostly up to 45 µM; viability, % of control: at the top concentration; note: nearly all actives have a fitted effect of over 35% in size
In short: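 SYK inhibitor-resistant MV4-11 AML cells, 500 per well, added to predispensed compounds and incubated 72 hr at 37 C, 5% CO2. Viability measured by CellTiter-Glo luminescence after 10 min at room temperature.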
Potency is the fitted concentration of half-maximal effect.

Row | SMILES | viability, % of control | Potency
1 | O=C(O)CC(=O)OC[C@H]1O[C@@H](Oc2ccc3c(c2)OC[C@H]2c4cc5c(cc4O[C@@H]32)OCO5)[C@H](O)[C@@H](O)[C@@H]1O | 106% [at 17.3 µM] | –
2 | O=S(=O)(c1cccc2c(Cl)cccc12)N1CCCNCC1 | – | 20.6 µM (active)
3 | O=C(Nc1ccn(Cc2c(F)cccc2C(F)(F)F)n1)c1c(F)cccc1F | 91.5% [at 9.25 µM] | –
4 | CCC(C)/C=C(C)/C=C/C1=CC2=C(Cl)C(=O)C(C)(O)C(=O)C2(O)C(OC)O1 (stereo unspecified) | – | 10 µM (active)
5 | CC1(C)CC[C@]2(C(=O)O[C@@H]3O[C@H](CO)[C@@H](O)[C@H](O)[C@H]3O)CC[C@]3(C)C(=CCC4[C@@]5(C)CC[C@H](O[C@@H]6O[C@H](C(=O)O)[C@H](O)[C@H](O)[C@H]6O)C(C)(C)C5CC[C@]43C)[C@@H]2C1 (stereo partly specified) | – | 4.85 µM (active)
6 | CN(C)c1nc2c(Br)c(Br)c(Br)c(Br)c2[nH]1 | – | 8.2 µM (active)
7 | COC(=O)[C@]1(C)CCC[C@@]2(C)C(=O)CC[C@H]3C(=O)C=C(CC[C@@H]21)C3O (stereo partly specified) | 91.2% | –
8 | CN(C)CC/C=C1\c2ccccc2Sc2ccc(Cl)cc21 | – | 15 µM (active)
9 | O=C1OC2(c3ccc(O)cc3Oc3cc(O)ccc32)c2ccccc21 | 57.2% | –
10 | CC1OC2OC3C(OCC(O)C3O)OC(=O)C34CCC(C)(C)CC3C3=CCC5C6(C)CC(O)C(OC7OC(CO)C(O)C(O)C7OC7OCC(OC(=O)CC(C)(O)CC(=O)OC1C(OC1OCC(O)C(O)C1O)C2O)C(O)C7O)C(C)(CO)C6CCC5(C)C3(C)CC4O (stereo unspecified) | – | 1.78 µM (active)
11 | COc1cccc(-c2cn(-c3ccc(CCN4CCC(O)CC4)cc3)c3ncnc(N)c23)c1 | – | 2.31 µM (active)
12 | CC(C)(O)c1ccc2c(c1)C(O)CC1C(C)(C(=O)O)CCCC21C (stereo unspecified) | 95.9% | –
13 | C/C=C(\C)C(=O)OC1C(C)C2(O)C3C=C(C)C(=O)C3CC(CO)=CC2C2C(C)(C)C12OC(C)=O (stereo unspecified) | 12.6% [at 17.3 µM] | –
14 | COC(=O)C[C@H]1C(C)(C)[C@H](OC(=O)c2ccccc2)C2CC3=C4CC(=O)O[C@@H](c5ccoc5)[C@]4(C)CCC3[C@@]1(C)C2=O (stereo partly specified) | – | 10 µM (active)
15 | C=C1C(=O)OC2C1C(O)CC1(C)C(O)CCC(C=O)C21 (stereo unspecified) | – | 16.4 µM (active)
16 | CC1(C)[C@@H]2CC=C(CO[C@@H]3O[C@H](CO[C@@H]4OC[C@H](O)[C@H](O)[C@H]4O)[C@@H](O)[C@H](O)[C@H]3O)[C@H]1C2 | 99.9% [at 17.3 µM] | –
